# The campaign covered roughly 68,000 compounds. About 2,700 (4%) showed an effect of 50% or more. The sample holds strong results, similar compounds and a random draw of the others, so the mix is not that of the screen.
# System: Plasmodium berghei
# Assay: Screen against P. berghei liver stage (PbLuc), transformed with Luciferase, at 2uM
# Format: functional, HepG2
# Conditions: tested at 2 uM
row,SMILES,INHIBITION
1,CC(C)NC(=O)N1CCOC2(CNC2)C1,44.13%
2,CC(C(=O)Nc1ncccn1)N1CCC(n2ccnc2)CC1 (configuration not stated),61.56%
3,CC(C)CC(=O)NCC(O)c1c(F)cccc1F (configuration not stated),14.96%
4,Cc1ncsc1CN1C[C@@H]2CN(Cc3cccnc3)CCO[C@@H]2C1,54.13%
5,CC1CCC(O)(CN2CCN(CCNC(=O)C3CCC3)CC2)CC1 (configuration not stated),-81.41%
6,O=C1CO[C@@H]2CN(CC3CC3)C[C@H]2N1Cc1cccc(F)c1,52.81%
7,Cc1ccc(C)c(OCc2cc(C(=O)N(C)Cc3cnn(C)c3)no2)c1,28.17%
8,Cn1cc(CN2CCc3ccc(=O)n(CC4CC4)c3CC2)cn1,23.68%
9,Cc1ccoc1C1=NNC(=CN2CCn3c(C)nnc3C2)O1,-9.22%
10,COC(=O)NCCC(=O)NC(C)Cc1ccccc1Br (configuration not stated),63.46%
11,Cc1cnc(CN2CCN(c3ccc4nncn4n3)C(C)C2)cn1 (configuration not stated),6.12%
12,COc1ccc(C2=Nn3c(CN)nnc3-c3ccccc3C2)cc1,42.64%
13,CC(C)c1nc(C2CCCN(C(=O)c3cccc4c3OCO4)C2)no1 (configuration not stated),17.59%
14,CC(C)c1cc(NCC(O)c2ccc(F)cc2)n2nccc2n1 (configuration not stated),-25.05%
15,CC(C)(CN1CCOCC1)CN1CCC(Cc2cccc(CO)c2)C1 (configuration not stated),-7.7%
16,CCc1noc(C(C)N(C)CC(=O)Nc2cccc(C)c2C)n1 (configuration not stated),1.73%
17,CC(CN1CCOCC1)N(Cc1ccccc1)Cc1ccncc1 (configuration not stated),8.73%
18,CN1CCN(C(=O)C2CCN(c3cccnn3)CC2)CC1,54.49%
19,Cc1ccc(NS(=O)(=O)c2c[nH]c3ncccc23)nc1,-27.36%
20,COc1ccccc1Oc1ncccc1CNC(=O)[C@@H](N)[C@@H](C)O,-4.93%
21,Cc1noc(-c2ccc(N3CCCC(C(N)=O)C3)nc2)n1 (configuration not stated),22.86%
22,Cc1nnc(NC(=O)NC2CCCc3c2cnn3CCO)s1 (configuration not stated),53.57%

row,SMILES,INHIBITION
1,CN(C)C(=O)[C@H]1C[C@H]2CN(CCc3ccccc3)C[C@@H]1O2,28.38%
2,CCC(c1nc(CC(C)C)nn1-c1ccccn1)n1cccn1 (configuration not stated),-72.12%
3,Cc1c(F)cccc1S(=O)(=O)NCC(C)(C)CC(C)O (configuration not stated),15.2%
4,CC(C)NS(=O)(=O)c1cc(C(=O)O)cc(-c2ccccc2F)c1,38.83%
5,O=C1C(NS(=O)(=O)c2cccc(F)c2)CCN1Cc1ccccc1 (configuration not stated),54.29%
6,COc1cccc2c1OCC(C(=O)NCCCn1nc(C)c(Cl)c1C)C2 (configuration not stated),50.59%
7,NCc1cccc(-c2cccnc2C(=O)NCCN2CCCC2)c1,1.07%
8,O=C(Nc1cc(F)ccc1OCC1CCCO1)c1ccoc1 (configuration not stated),-27.04%
9,Cc1nc(N)cc(C2CCN2CCOc2ccccc2)n1 (configuration not stated),-43.34%
10,Cc1cc(C(F)(F)F)nn1CCCNC(=O)C1CCC1,31.12%
11,CN(CCc1cn[nH]c1)C(=O)C1CC(=O)N(Cc2ccccn2)C1 (configuration not stated),48.93%
12,Cc1ncsc1CCN(C)Cc1ccc(CO)o1,36.28%
13,O=C(Cn1cc(C(=O)O)ccc1=O)Nc1ccc(F)cc1Cl,-5.95%
14,CCOCC1CN(S(C)(=O)=O)Cc2cnn(C)c21 (configuration not stated),18.97%
15,Cc1cc(C)c2cc(CNC3CCCCC3)c3nn(C)c(=O)n3c2c1,14.26%
16,CS(=O)(=O)N1C[C@H]2CCCN(Cc3nccs3)[C@H]2C1,14.65%
17,Cn1cc(N2C[C@@H]3CN(S(=O)(=O)C4CC4)C[C@@H]3C2=O)cn1,63.23%
18,COCCN1CC2(CCCN(C(=O)NCc3ccccc3)C2)CCC1=O (configuration not stated),13.53%
19,COC(=O)CCn1ccc(=O)c2cc(F)ccc21,-17.26%
20,Cc1cc2c(cc1Cl)C=CC1(CCN(CC(=O)N3CCCC3)CC1)O2,-28%
21,CCC(NC1Cc2ccccc2C1)c1ccc(S(C)(=O)=O)cc1 (configuration not stated),10.02%
22,COC[C@]1(O)CCN(Cc2cnc(N(C)C)nc2)CC1(C)C,10.24%

row,SMILES,INHIBITION
1,O=C(c1ccncc1)N1CCC(Oc2cccc(C(F)(F)F)c2)CC1,26.74%
2,O=c1[nH]c(NCCO)nc2c1C1(CCCC1)Cc1ccccc1-2,-29.21%
3,CCOCC1CN(Cc2ccoc2)Cc2nn(C)cc21 (configuration not stated),-55.93%
4,O=C1N(Cc2ccccn2)C[C@H]2CN(C3CCC3)CCN12,52.36%
5,Cc1nc(-c2ccc(S(=O)(=O)N3CCC4(CC3)OCCO4)cc2)co1,13.93%
6,COCCN1C[C@H]2CN(C(=O)NC(C)C)CCN2C1=O,58.6%
7,CN1CCCCC1CCC(=O)NCCCn1ncc2ccccc21 (configuration not stated),28.19%
8,Cc1cc(NCCC(=O)NC2CCCC2)nc(-c2ccncc2)n1,-82.36%
9,COCc1nc(C2CC2)nn1-c1ccccc1Cl,72.05%
10,OCCc1ccccc1-n1ccnc1-c1cn(C2CCNCC2)nn1,5.78%
11,COc1ccc(S(=O)(=O)NCCCc2nnc3nc(C)cc(C)n23)cc1,12.7%
12,Cc1cc(NC(=O)NC2CCN(C(C)C)CC2)c2ncccc2c1,-40.76%
13,CN(Cc1cccnc1)[C@@H]1CN(C(=O)c2ccno2)[C@@H]2CCCO[C@H]12,-7.88%
14,CN1CCc2nc(C3CCCN(S(=O)(=O)N4CCCC4)C3)ncc2C1 (configuration not stated),-1.51%
15,COc1cc(C(=O)NS(=O)(=O)c2cccc(C#N)c2)ccc1C,23.92%
16,CC1COCCN1C(=O)COc1ccc(Oc2ccccn2)cc1 (configuration not stated),41.88%
17,Cc1nc(CN2CCCN(Cc3nc4c(F)cccc4[nH]3)CC2)no1,27.86%
18,Cn1cc(C2CCCN2C(=O)CCCOCc2ccccc2)cn1 (configuration not stated),-3.9%
19,CC(=O)Nc1ccc(CN2CCCC(c3cc4ncccc4[nH]3)C2)cc1 (configuration not stated),50.68%
20,O=C(CCCc1nc(C2CC2)no1)N1CCCC(c2ccn[nH]2)C1 (configuration not stated),41.84%
21,CCc1nc(CN(C)C2CCN(CCc3ccncc3)C2)no1 (configuration not stated),-11.16%
22,Cc1n[nH]c(C)c1CNC(=O)CSCc1ccccc1Cl,37.77%

row,SMILES,INHIBITION
1,CCS(=O)(=O)N1Cc2[nH]nc(COCc3cccnc3)c2C1,-2.81%
2,COc1ccc(CS(=O)(=O)CC(=O)NCc2ccccc2F)cc1F,6.13%
3,O=C1CC(c2ccc(CO)o2)c2cnn(Cc3ccco3)c2N1 (configuration not stated),-1.11%
4,CN1[C@@H](C(=O)NCC2CC2)C[C@@H]2CN(Cc3ccsc3)C[C@@H]21,59.5%
5,O=C(Nc1cccnc1)c1ccc(-n2cncn2)nn1,-7.69%
6,CCN1CCC(NC(=O)CN2CCCC2Cn2nc(C)nc2C)CC1 (configuration not stated),-2.82%
7,O=C(NCc1ccccc1OCC1CC1)C1CCOC1 (configuration not stated),14.82%
8,Cc1cc(NCCOCCS(C)(=O)=O)nc2ccccc12,53.16%
9,COCC(c1cccc(C(F)(F)F)c1)N(C)C(=O)c1cc(C)no1 (configuration not stated),-23.4%
10,CC(C)c1ccc(C(N)c2cccs2)cc1 (configuration not stated),-61.99%
11,COc1c(C(=O)N2CCOC(c3cccs3)C2)c(C)nn1C (configuration not stated),-11.34%
12,O=C(CCc1cc(Cl)no1)N1CCC(c2cc3ncccc3cn2)CC1,15.72%
13,CNc1nc(C(=O)N2CCCn3nc(C(=O)N4CCCC4)cc3C2)cs1,-38.39%
14,CCn1cnnc1CCNC(=O)c1ccc(F)c(Br)c1,2.9%
15,CCn1cc(NC(=O)NCc2ccc(CN3CCOCC3)cc2)cn1,17.39%
16,Cc1cc(C[C@@H]2COC[C@H]2NCc2ccccc2C(F)(F)F)on1,32.31%
17,O=C(NCCCc1nc(=O)[nH][nH]1)Nc1cccc(F)c1,52.85%
18,O=S(=O)(NCC1OCCc2cn(Cc3ccccn3)nc21)C1CC1 (configuration not stated),50.32%
19,O=C(O)[C@]12CCCN(Cc3ccccc3)C[C@H]1CN(c1ncccn1)C2,-0.75%
20,COc1ccc(C)cc1CN1CCN(Cc2nccn2C)C(C)C1 (configuration not stated),50.61%
21,Cc1ccc(C2COCCN2C(=O)c2ccc(N(C)C)cc2)o1 (configuration not stated),30.73%
22,c1cnn(CC2CN(Cc3noc(C4CC4)n3)CCO2)c1 (configuration not stated),-28.51%

row,SMILES,INHIBITION
1,CC(C(=O)N1CCOCC1)n1cc(Br)cn1 (configuration not stated),15.05%
2,CN1CCN(C2COC3(CCN(Cc4ccsc4)CC3)C2)CC1 (configuration not stated),-0.38%
3,CC(C)(C)CN1CCCC(O)(CN2CCc3[nH]ncc3C2)C1=O (configuration not stated),-92.69%
4,OC1CCCN(CCNc2ncc(Cl)cc2F)C1 (configuration not stated),-23.46%
5,CC(NC(=O)N1CCCCCC1)c1ccc(S(N)(=O)=O)cc1 (configuration not stated),-36.8%
6,CC(C)=CCCN1CCN(C)C2(CCC(=O)N(C)CC2)C1 (configuration not stated),77.56%
7,O=C(c1cccc(CNS(=O)(=O)c2ccc(F)cc2)c1)N1CCCC1,51.94%
8,O=C(CCn1ccc2cc(Br)ccc21)NCc1ccc(C(=O)O)cc1,-4.69%
9,O=C(NCCCn1nc2ccccn2c1=O)NC(C1CC1)C1CC1,-35.46%
10,CC(C)=CCN1C[C@@H]2CC[C@H]1CN(C(=O)c1ccc3c(c1)OCO3)C2,34.98%
11,CCS(=O)(=O)N1CCC(c2nnc(C(F)(F)F)o2)CC1,14.97%
12,CC(C)c1nnc2ccc(N3CCC(C(=O)O)CC3)nn12,16.54%
13,O=C(CN1CCCC1Cn1cccn1)NC1CCOCC1 (configuration not stated),4.41%
14,CCOC(=O)C(C)Nc1cccc(COCc2ccco2)c1 (configuration not stated),-5.44%
15,CCC(=O)NCc1cc(Br)ccc1OC(F)F,43.8%
16,Cc1ccc(CC(=O)N2CCOCC2c2ncon2)cc1 (configuration not stated),54.99%
17,COc1ccccc1OCc1cc(C(=O)N2CCC(NC(C)=O)C2)n[nH]1 (configuration not stated),-49.85%
18,Cc1nnc2n1CCN(Cc1c(Cl)ccc3cccnc13)C2,5.28%
19,CC(O)(CNC(=O)c1c(F)cccc1Cl)C1CC1 (configuration not stated),-21.74%

# From ChEMBL document CHEMBL4513216, “Probing the Open Global Health Chemical Diversity Library for Multistage-Active Starting Points for Next-Generation Antimalarials” (ACS Infect Dis, 2020)
